Compound activity as filed in PubChem BioAssay.
MCL1-BIM inh: disrupts human MCL1 binding to BIM-BH3 peptide; GST-MCL1 / FITC-Bim-BH3 fluorescence polarization; inhibition, % at 10.9 µM; hit rate 0.68% among 320,000; AID 2057;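 active = inhibition above the mean inhibition of all tested compounds plus 3 SD, set per campaign, cut at about 40% in these data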;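 also: higher means more loss of mP so more displacement of Bim peptide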
EBV gp42 block: blocks Epstein-Barr virus glycoprotein 42 binding | Fluorescence polarization binding assay, mP read-out | inhibition, % (tested at 21.74 µM) | hit rate 0.42% among 220,000; in the data active = inhibition above about 50%
Target sequence (Q1HVG2 whole entry, looked up): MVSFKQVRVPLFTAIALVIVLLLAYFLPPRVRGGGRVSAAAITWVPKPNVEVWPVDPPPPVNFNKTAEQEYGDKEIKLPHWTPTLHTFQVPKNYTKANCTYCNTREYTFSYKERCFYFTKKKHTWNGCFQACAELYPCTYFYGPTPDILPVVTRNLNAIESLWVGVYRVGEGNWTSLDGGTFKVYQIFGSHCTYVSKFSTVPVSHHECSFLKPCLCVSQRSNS
E coli Lon inh: inhibitors of E. coli Lon protease | hit rate 0.42% among 360,000 | AID 602123 | inhibition, % at 7.94 µM | P0A9M0 | purified E. coli Lon protease, fluorescence polarization; in the data active = inhibition above about 13%, passing the limit was not always enough
GLD-1 TGE inh: GLD-1-TGE RNA interaction inhibition (C. elegans); Q17339; purified GLD-1 + fluorescein TGE RNA, fluorescence polarization; inhibition, % at 5.96 µM; hit rate 0.44% among 320,000;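 active = percent inhibition above a per-plate cutoff, the plate mean of test compounds plus 3 SD, cut at about 30% in these data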
Target sequence (Q17339 whole entry, looked up): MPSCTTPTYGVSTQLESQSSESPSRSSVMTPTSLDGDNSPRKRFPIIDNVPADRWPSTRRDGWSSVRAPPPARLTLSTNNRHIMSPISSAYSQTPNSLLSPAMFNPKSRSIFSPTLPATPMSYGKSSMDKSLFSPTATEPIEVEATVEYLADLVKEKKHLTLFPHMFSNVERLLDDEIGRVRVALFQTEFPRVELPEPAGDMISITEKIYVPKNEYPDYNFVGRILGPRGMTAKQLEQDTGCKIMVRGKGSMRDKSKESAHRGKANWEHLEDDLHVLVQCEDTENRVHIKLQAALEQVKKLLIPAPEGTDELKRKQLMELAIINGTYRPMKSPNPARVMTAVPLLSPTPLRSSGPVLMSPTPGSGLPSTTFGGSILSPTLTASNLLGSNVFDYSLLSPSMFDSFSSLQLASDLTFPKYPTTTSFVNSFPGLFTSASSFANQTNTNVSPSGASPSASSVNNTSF
Bcl-xL primary: inhibitors of human Bcl-xL. Q07817. GST-Bcl-xL / FITC-Bim BH3 peptide fluorescence polarization. inhibition, % at 10.9 µM. hit rate 0.7% among 320,000. AID 2129;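 active = inhibition above the mean of all tested compounds plus 3 SD, cutoff set per campaign, cut at about 30% in these data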;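 also: inhibitors lower millipolarization by displacing the labeled peptide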
MEX-5 binding: C. elegans MEX-5 TCR-2 RNA binding activity | Q9XUB2 | MEX-5/FITC-TCR2 RNA binding, fluorescence polarization; stronger effect = lower value | hit rate 0.38% among 300,000 | activity score (negative = inhibition of binding), % at 10 µM | AID 1832;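 active = inhibition past about -25% in most replicates, and total fluorescence under double the plate's negative control median, limit read from the data; inconclusive = replicates evenly split on the limit, or fluorescence at least double controls; inactive = too little inhibition in most replicates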
BCLXL inh confirm: Bcl-xL (human) inhibition, MCL1 counter-screen confirmation; AID 2166; hit rate 54% among 1,700; inhibition, % at 10.9 µM; GST-Bcl-xL / FITC-Bim BH3 peptide FP binding; shares compounds with MCL1-BIM inh;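 active = inhibition above a cutoff equal to the mean inhibition of all tested compounds plus 3 SD, cut at about 30% in these data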
MCL1 inh confirm: MCL1-BIM-BH3 interaction inhibition, confirmation | AID 2168 | inhibition, % at 10.9 µM | GST-MCL1 / FITC-Bim-BH3 fluorescence polarization | hit rate 61% among 1,700 | shares compounds with MCL1-BIM inh;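 active = inhibition above the average of all tested compounds plus 3 SD, cut at about 40% in these data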
GLD-1 TGE cf: confirmation of C. elegans GLD-1 TGE RNA binding inhibitors; shares compounds with GLD-1 TGE inh; GLD-1/FL-TGE RNA fluorescence polarization, biochemical; inhibition, % at 5.96 µM; hit rate 10% among 550;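 active = average inhibition across triplicates above the hit cutoff set in the primary screen, cut at about 32% in these data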
Hits are given with their value; 0 = inactive; ? = inconclusive; - = no result shown; + = active, no number. Compounds with a hit are over-represented: about 1.5% of the library has one in this group of screens.

SMILES | MCL1-BIM inh | EBV gp42 block | E coli Lon inh | GLD-1 TGE inh | Bcl-xL primary | MEX-5 binding | BCLXL inh confirm | MCL1 inh confirm | GLD-1 TGE cf
COc1cc(OC)c(OC)cc1/C=C/c1cc(C(=O)O)c2ccccc2n1 | 0 | 0 | 0 | 0 | 0 | 0 | - | - | -
COc1ccc2[nH]c(C)c(CCN(Cc3cccs3)C(=S)Nc3ccc(F)cc3)c2c1 | 75 | 0 | 0 | 49 | 73 | 0 | 41 | 52 | 0
COc1ccc(C(CNC(=O)c2ccc(S(=O)(=O)Nc3ccccc3OC)cc2)N2CCCC2)cc1 (configuration not stated) | - | - | 0 | - | - | - | - | - | -
COc1ccc2c(c1)c(=O)c(C(=O)c1ccc(F)cc1)cn2CC(=O)Nc1ccc(F)cc1 | 71 | 0 | 0 | 69 | 75 | 0 | 0 | 0 | 0
O=C1/C(=C\c2ccco2)NC(=S)N1c1ccccc1 | 50 | 0 | 0 | 55 | 34 | 0 | 0 | 0 | 0
CC(C)CCNC(=O)C1(O)c2ccccc2NC(=O)N1c1ccc(Cl)cc1 (configuration not stated) | 0 | - | 0 | 0 | 0 | 0 | - | - | -
O=C(COC(=O)Cc1ccccc1[N+](=O)[O-])NNC(=O)c1ccc([N+](=O)[O-])cc1 | 0 | - | 0 | 0 | 0 | - | - | - | -
Cc1nn(-c2ccccc2)c(Cl)c1/C=N/O | 119 | 0 | 0 | 0 | 0 | 0 | 0 | 0 | -
N#CCc1nn(-c2ccccc2)c2ncnc(N)c12 | 0 | 0 | 0 | 0 | 0 | 0 | - | - | -
O=C1C=C(O)c2cccc3cccc1c23 | 86 | - | 0 | 36 | 71 | 0 | 67 | 86 | 57
COC(=O)c1c(NC(=O)CSc2ncn[nH]2)sc(C)c1C | 71 | - | 0 | 32 | 56 | 0 | 0 | 0 | 0
COc1ccc(NC(=O)/C=C/c2ccco2)cn1 | 0 | 0 | 0 | 0 | 0 | 0 | - | - | -
COc1cc2[nH]c(=S)nc(NCc3ccccc3)c2cc1OC | 0 | - | 0 | 0 | 0 | 0 | - | - | -
CC(=O)Nc1ccc(NC(=O)C2CCCN(S(=O)(=O)c3ccc(-n4cnnn4)cc3)C2)cc1 (configuration not stated) | 0 | - | 0 | 0 | 0 | 0 | - | - | -
CCN(CC)C(=O)C1=C(C)N(CCC2=CCCCC2)C(=O)C(CC(=O)NCCN2CCOCC2)C1 (configuration not stated) | - | - | 0 | - | - | - | - | - | -
Cc1ccc(N(CC(=O)N2CCc3ccccc3C2)S(C)(=O)=O)cc1 | 0 | - | 0 | 0 | 0 | 0 | - | - | -
CCN(CC)c1ccc(/C=C(\C#N)C(=O)NCc2ccco2)cc1 | 0 | 0 | - | 0 | 0 | - | - | - | -
CCCC(=O)NCc1ccc2c(c1)cc(C)n2C | 52 | 0 | 0 | 54 | 48 | 0 | 0 | 0 | 0
OCCC1CN(Cc2cccc3nccnc23)CCN1Cc1ccc(F)cc1 (configuration not stated) | 60 | 0 | 0 | 46 | 60 | 0 | 0 | 0 | 0
O=C(c1cc(-c2cccnc2)nc2ccccc12)N1CCN(S(=O)(=O)c2ccc(Cl)s2)CC1 | - | - | 0 | - | - | - | - | - | -
Cc1ccc(C)c(Cn2c(=O)n(CCCC(=O)NCc3ccco3)c(=O)c3ccccc32)c1 | 0 | 0 | 0 | 0 | 0 | 0 | - | - | -
COC(=O)c1ccc2ccn(CC(=O)NC3CCCCC3)c2c1 | 49 | 0 | 0 | 0 | 0 | 0 | 0 | 0 | -
Cc1ccc(-c2cc(-c3ccco3)c(C#N)c(=O)[nH]2)cc1 | 96 | 0 | 0 | 50 | 79 | -40 | 0 | 53 | 0
Cc1oc2c(cc(NS(=O)(=O)c3ccc(C(C)C)cc3)c3ccccc32)c1C(=O)O | 75 | - | 0 | 32 | 69 | 0 | 110 | 138 | -
COc1cc(OC)cc(OC(=O)C2CCN(S(=O)(=O)c3ccc(OC)c(OC)c3)CC2)c1 | 0 | - | 0 | 0 | 0 | 0 | - | - | -
SMILES | MCL1-BIM inh | EBV gp42 block | E coli Lon inh | GLD-1 TGE inh | Bcl-xL primary | MEX-5 binding | BCLXL inh confirm | MCL1 inh confirm | GLD-1 TGE cf
COc1ccc(C2=NN(c3ccc(C=O)cc3)C(c3ccccc3)C2)cc1 (configuration not stated) | 0 | - | - | 0 | 0 | 0 | - | - | -
C=CCOc1ccc(C2C3=C(CCCC3=O)N(CC(=O)O)C3=C2C(=O)CCC3)cc1OCC | 0 | - | 0 | 0 | 0 | 0 | - | - | -
COc1ccc2c(ccc[n+]2[O-])c1 | - | - | 0 | - | - | - | - | - | -
CCCOc1ccc(C2C3=C(CCCC3=O)N(CC(=O)O)C3=C2C(=O)CCC3)cc1OCC | 101 | - | 0 | 33 | 81 | 0 | 0 | 0 | 0
COC(/C(=N/O)c1ccc(Cl)cc1)c1ccccc1 (configuration not stated) | 0 | - | 0 | 0 | 0 | 0 | - | - | -
COc1ccc(NC(=O)/C=C/c2cccc(F)c2)cn1 | 75 | 0 | 0 | 47 | 75 | 0 | 54 | 68 | -
CCn1nc(C)c(/C=C2\CCCC3=C2OC(N)=C(C#N)C3c2c(C)nn(CC)c2C)c1C (configuration not stated) | 72 | 0 | - | 53 | 76 | ? | 70 | 85 | -
COc1ccc(NC(=O)CSc2nc3nc(C)cc(C)c3c(=O)[nH]2)cc1 | 55 | - | 0 | 0 | 35 | 0 | 0 | 0 | -
N#Cc1ccsc1NC(=O)CN1C(=O)NC2(CCCC2)C1=O | 71 | - | 0 | 54 | 66 | 0 | 59 | 94 | 0
O=C(N/N=C/c1ccccc1O)NC12CC3CC(CC(C3)C1)C2 | 0 | - | 0 | 0 | 0 | 0 | - | - | -
COC(=O)C(C(=O)OC)C1C=CCN(C(C)=O)C1 (configuration not stated) | - | - | 0 | - | - | - | - | - | -
CCOC(=O)c1c(NC(=O)CSc2ncn[nH]2)sc(C(C)=O)c1C | 0 | - | 0 | 0 | 0 | 0 | - | - | -
CC(=O)c1cccc(N(C(=O)CNC(=O)c2cccs2)C(C(=O)NCC2CCCO2)c2ccccc2)c1 (configuration not stated) | 0 | - | 0 | 0 | 0 | 0 | - | - | -
C=C1c2cccc(O)c2C(O)=C2C(=O)[C@]3(O)C(O)=C(C(N)=O)C(=O)[C@@H](N(C)C)[C@@H]3[C@@H](O)[C@H]12 | 108 | 0 | 0 | 36 | 64 | -32 | 36 | 87 | 0
CC(C)[C@H](NC(=O)C1CC(=O)N(c2ccc3c(c2)OCO3)C1)C(=O)NC1CCCC1 (some centres not stated) | 54 | - | 0 | 43 | 55 | 0 | 37 | 65 | 0
CC1CC(=O)C(C(C2=C(O)CC(C)CC2=O)c2ccccc2)=C(O)C1 (configuration not stated) | - | - | 0 | - | - | - | - | - | -
O=C1CCCC2=C1Sc1ccc(Cl)cc1N2 | 77 | 54 | 0 | 50 | 69 | ? | 64 | 74 | 0
Cc1nc(SCC(=O)Nc2c(C)n(C)n(-c3ccccc3)c2=O)[nH]c(=O)c1Cc1ccccc1 | 71 | 0 | 0 | 47 | 55 | 0 | 0 | 0 | 0
CCOC(=O)N1CCc2[nH]c3ccc(C)cc3c2C1 | 63 | 0 | 0 | 53 | 66 | 0 | 0 | 0 | 0
